Measured values published in article PMC7862700, “An all-to-all approach to the identification of sequence-specific readers for epigenetic DNA modifications on cytosine”.

How the values were obtained:
Assay in all cases: DAPPL (digital affinity profiling via proximity ligation, sequencing); 10 mM Tris-HCl pH 7.5, 50 mM NaCl, 1 mM DTT, 4% glycerol, room temperature, 30 min; GST-TFs on glutathione beads, 16-mer random dsDNA library, 0.1% formaldehyde crosslink after washing; high values mean tight binding
[1] = target: T1, FEV (Homo sapiens, UniProt Q99581 1-238); conditions: protein: recombinant; tags: N-terminal GST; dsDNA, one strand shown
T1 sequence: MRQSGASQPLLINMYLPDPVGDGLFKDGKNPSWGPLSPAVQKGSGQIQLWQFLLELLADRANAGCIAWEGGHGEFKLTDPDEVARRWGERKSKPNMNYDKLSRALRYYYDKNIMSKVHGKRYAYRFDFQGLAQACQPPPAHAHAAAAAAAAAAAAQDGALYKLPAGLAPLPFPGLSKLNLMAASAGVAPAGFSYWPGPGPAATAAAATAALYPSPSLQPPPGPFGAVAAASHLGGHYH
How it was run: (§1)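 Pools were built from human transcription factors expressed in yeast as GST fusions, captured on glutathione beads and DNA-barcoded, along with a tag-only sample. Incubation with 200 nmole of a 16-mer random double-stranded DNA library lasted 30 min at room temperature in Tris/NaCl/DTT/glycerol buffer, and was followed by washing, 0.1% formaldehyde crosslinking, proximity ligation, PCR amplification and Illumina NextSeq500 sequencing. Binding signal is the quotient of each hexamer's read frequency for a factor and its frequency for the tag-only sample.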

[2] = target: ETV5 (Homo sapiens, UniProt P41161 1-510); conditions: protein: recombinant; tags: N-terminal GST; dsDNA, one strand shown
Chain of ETV5 (P41161 whole entry): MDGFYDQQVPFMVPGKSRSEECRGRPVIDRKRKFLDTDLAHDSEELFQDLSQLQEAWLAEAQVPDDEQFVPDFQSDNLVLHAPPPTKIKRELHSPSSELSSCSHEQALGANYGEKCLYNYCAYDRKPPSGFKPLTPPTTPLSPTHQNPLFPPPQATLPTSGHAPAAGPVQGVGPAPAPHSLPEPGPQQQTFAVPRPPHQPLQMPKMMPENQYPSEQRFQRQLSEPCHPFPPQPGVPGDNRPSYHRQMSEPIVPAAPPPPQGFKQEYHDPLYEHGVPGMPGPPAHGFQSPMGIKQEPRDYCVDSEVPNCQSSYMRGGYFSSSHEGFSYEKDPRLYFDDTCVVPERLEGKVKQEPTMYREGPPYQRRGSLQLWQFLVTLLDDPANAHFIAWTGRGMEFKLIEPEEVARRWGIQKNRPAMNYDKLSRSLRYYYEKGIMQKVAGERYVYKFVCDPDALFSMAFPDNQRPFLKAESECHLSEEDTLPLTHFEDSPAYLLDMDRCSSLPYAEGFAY
How it was run: as §1

[3] = target: HSF1 (Homo sapiens, UniProt Q00613 1-529); conditions: protein: recombinant; tags: N-terminal GST; chain copies: 3; dsDNA, one strand shown
Chain of HSF1 (Q00613 whole entry): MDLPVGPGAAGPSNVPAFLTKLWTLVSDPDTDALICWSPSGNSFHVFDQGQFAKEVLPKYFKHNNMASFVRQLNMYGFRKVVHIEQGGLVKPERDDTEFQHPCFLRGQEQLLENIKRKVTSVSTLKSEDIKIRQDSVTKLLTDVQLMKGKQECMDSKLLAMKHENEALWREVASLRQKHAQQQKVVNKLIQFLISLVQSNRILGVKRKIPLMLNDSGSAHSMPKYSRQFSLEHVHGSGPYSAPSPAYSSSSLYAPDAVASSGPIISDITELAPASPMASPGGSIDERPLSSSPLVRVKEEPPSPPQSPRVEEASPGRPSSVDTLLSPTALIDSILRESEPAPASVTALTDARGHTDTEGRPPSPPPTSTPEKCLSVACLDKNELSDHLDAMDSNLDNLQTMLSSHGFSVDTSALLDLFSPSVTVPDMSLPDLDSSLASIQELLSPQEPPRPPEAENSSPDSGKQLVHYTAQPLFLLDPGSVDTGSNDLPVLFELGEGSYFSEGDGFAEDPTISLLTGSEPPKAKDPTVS
How it was run: as §1

[4] = target: T2, SPIC (Homo sapiens, UniProt Q8N5J4 1-248); conditions: protein: recombinant; tags: N-terminal GST; dsDNA, one strand shown
T2 sequence: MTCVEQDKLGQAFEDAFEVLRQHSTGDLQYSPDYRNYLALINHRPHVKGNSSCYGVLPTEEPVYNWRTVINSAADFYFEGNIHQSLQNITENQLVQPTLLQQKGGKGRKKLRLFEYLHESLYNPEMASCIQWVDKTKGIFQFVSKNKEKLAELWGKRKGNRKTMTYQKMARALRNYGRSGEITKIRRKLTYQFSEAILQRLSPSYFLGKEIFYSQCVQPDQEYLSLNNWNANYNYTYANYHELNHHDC
How it was run: as §1

[5] = target: ELF4 (Homo sapiens, UniProt Q99607 1-663); conditions: protein: recombinant; tags: N-terminal GST; dsDNA, one strand shown
Chain of ELF4 (Q99607 whole entry): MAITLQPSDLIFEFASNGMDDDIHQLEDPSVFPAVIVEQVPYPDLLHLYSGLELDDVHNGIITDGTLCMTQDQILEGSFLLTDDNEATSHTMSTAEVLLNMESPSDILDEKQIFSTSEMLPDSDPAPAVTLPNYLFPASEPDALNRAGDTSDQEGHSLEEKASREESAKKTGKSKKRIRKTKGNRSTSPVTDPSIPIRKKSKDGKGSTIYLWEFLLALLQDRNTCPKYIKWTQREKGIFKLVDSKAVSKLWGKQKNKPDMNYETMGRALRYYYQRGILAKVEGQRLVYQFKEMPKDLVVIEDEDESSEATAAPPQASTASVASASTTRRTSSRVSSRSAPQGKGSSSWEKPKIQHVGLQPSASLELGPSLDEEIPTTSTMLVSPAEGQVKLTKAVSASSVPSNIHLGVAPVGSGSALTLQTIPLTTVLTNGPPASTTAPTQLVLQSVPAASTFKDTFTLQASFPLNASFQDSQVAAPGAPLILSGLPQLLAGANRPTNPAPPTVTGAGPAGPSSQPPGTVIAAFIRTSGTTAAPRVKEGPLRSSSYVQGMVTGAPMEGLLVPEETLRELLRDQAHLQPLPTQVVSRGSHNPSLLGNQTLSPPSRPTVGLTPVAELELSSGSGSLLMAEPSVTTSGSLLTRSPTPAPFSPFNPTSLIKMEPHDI
How it was run: as §1

[6] = target: T3, ELK4 (Homo sapiens, UniProt P28324-2 1-405); conditions: protein: recombinant; tags: N-terminal GST; dsDNA, one strand shown
T3 sequence: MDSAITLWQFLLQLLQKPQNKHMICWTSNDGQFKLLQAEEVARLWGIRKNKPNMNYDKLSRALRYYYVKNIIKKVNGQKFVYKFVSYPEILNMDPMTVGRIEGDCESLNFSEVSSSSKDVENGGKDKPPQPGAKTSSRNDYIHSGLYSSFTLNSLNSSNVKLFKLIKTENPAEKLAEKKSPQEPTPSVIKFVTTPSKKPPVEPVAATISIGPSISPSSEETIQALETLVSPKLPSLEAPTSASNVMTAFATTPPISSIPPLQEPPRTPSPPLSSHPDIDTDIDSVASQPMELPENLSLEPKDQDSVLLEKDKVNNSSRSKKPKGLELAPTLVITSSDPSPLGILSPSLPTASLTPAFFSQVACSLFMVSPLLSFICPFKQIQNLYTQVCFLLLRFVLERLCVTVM
How it was run: as §1

[7] = target: T4, ETV2 (Homo sapiens, UniProt O00321 1-342); conditions: protein: recombinant; tags: N-terminal GST; dsDNA, one strand shown
T4 sequence: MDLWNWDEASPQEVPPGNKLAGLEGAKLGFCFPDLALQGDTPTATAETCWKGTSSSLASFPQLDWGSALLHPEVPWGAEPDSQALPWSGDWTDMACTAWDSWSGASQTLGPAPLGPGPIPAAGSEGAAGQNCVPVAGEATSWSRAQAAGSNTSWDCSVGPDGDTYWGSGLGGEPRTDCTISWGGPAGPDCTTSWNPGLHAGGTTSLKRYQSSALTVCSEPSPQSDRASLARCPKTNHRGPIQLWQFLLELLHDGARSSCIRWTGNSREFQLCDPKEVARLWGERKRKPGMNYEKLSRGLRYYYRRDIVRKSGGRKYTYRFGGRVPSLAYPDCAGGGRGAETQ
How it was run: as §1

[8] = target: T5, ELF3 (Homo sapiens, UniProt P78545 1-371); conditions: protein: recombinant; tags: N-terminal GST; dsDNA, one strand shown
T5 sequence: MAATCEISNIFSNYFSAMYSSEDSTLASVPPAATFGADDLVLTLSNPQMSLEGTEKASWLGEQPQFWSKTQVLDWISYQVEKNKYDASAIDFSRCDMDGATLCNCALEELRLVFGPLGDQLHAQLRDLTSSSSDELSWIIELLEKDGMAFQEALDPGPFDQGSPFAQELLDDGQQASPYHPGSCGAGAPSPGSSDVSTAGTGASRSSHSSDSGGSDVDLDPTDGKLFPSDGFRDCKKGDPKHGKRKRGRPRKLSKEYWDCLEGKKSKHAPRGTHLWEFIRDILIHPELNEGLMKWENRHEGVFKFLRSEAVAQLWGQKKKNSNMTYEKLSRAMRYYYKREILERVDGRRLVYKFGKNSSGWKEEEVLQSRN
How it was run: as §1

[9] = target: CRX (Homo sapiens, UniProt O43186 1-299); conditions: protein: recombinant; tags: N-terminal GST; dsDNA, one strand shown
Chain of CRX (O43186 whole entry): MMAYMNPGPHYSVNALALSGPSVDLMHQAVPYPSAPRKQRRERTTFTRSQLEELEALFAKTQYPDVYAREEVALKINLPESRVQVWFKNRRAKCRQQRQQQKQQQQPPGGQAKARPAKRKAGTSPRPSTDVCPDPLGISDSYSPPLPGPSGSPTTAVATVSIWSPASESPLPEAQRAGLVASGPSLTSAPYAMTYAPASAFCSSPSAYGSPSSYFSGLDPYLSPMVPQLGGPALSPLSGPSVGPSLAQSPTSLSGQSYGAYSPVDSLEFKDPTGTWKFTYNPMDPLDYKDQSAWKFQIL
How it was run: as §1

[10] = target: ETV1 (Homo sapiens, UniProt P50549 1-477); conditions: protein: recombinant; tags: N-terminal GST; dsDNA, one strand shown
Chain of ETV1 (P50549 whole entry): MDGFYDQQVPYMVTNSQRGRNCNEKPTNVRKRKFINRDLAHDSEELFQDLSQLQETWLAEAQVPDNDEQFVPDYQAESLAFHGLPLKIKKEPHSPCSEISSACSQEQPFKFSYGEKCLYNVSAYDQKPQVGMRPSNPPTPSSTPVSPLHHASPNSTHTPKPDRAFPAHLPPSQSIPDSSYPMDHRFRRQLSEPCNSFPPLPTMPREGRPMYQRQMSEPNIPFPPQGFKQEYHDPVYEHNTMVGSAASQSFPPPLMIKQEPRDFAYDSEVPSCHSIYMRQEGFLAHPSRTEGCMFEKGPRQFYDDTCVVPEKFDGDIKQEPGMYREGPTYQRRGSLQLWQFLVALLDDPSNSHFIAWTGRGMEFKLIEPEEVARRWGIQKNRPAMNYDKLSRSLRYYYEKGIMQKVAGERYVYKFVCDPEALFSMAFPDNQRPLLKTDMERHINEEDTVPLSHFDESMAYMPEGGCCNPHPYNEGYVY
How it was run: as §1

[11] = target: T6, ERF (Homo sapiens, UniProt P50548 1-548); conditions: protein: recombinant; tags: N-terminal GST; dsDNA, one strand shown
T6 sequence: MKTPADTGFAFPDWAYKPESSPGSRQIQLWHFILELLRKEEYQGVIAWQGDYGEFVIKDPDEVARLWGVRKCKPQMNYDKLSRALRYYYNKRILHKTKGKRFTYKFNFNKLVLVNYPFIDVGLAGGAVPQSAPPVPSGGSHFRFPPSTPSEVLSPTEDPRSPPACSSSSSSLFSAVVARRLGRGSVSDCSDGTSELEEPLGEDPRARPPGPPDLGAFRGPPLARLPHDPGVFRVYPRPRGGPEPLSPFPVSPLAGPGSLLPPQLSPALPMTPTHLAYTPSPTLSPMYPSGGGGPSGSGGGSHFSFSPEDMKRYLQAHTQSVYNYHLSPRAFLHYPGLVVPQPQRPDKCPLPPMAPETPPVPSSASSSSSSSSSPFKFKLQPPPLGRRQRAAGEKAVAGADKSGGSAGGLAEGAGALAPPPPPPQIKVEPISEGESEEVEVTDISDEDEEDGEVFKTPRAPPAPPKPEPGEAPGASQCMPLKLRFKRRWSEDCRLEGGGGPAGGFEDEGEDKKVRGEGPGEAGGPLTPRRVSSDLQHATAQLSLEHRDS
How it was run: as §1

[12] = target: T7, ETV3L (Homo sapiens, UniProt Q6ZN32 1-361); conditions: protein: recombinant; tags: N-terminal GST; dsDNA, one strand shown
T7 sequence: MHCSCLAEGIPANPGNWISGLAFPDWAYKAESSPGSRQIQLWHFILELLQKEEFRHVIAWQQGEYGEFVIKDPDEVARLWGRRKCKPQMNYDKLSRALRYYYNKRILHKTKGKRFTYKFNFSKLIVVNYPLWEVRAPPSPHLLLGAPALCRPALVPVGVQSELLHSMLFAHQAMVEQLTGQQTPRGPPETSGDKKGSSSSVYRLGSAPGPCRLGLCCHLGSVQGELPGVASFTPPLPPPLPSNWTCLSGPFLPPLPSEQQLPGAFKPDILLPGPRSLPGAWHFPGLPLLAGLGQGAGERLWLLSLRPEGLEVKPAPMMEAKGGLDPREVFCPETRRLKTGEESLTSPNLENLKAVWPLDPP
How it was run: as §1

[13] = target: T8, ETS2 (Homo sapiens, UniProt P15036 1-469); conditions: protein: recombinant; tags: N-terminal GST; dsDNA, one strand shown
T8 sequence: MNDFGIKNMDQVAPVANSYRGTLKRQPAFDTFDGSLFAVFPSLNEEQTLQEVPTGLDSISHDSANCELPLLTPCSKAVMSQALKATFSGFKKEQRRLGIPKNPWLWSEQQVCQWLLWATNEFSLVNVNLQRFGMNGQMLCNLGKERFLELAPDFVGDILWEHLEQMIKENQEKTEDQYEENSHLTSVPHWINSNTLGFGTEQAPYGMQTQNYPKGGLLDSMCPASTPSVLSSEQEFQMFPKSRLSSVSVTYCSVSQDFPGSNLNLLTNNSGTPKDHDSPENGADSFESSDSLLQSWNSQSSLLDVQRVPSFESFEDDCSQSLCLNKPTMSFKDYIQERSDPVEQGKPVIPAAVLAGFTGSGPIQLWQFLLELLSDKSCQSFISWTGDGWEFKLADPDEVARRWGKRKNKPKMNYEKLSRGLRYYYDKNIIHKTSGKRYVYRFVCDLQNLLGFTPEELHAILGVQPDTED
How it was run: as §1

[14] = target: T9, SPDEF (Homo sapiens, UniProt O95238 1-335); conditions: protein: recombinant; tags: N-terminal GST; dsDNA, one strand shown
T9 sequence: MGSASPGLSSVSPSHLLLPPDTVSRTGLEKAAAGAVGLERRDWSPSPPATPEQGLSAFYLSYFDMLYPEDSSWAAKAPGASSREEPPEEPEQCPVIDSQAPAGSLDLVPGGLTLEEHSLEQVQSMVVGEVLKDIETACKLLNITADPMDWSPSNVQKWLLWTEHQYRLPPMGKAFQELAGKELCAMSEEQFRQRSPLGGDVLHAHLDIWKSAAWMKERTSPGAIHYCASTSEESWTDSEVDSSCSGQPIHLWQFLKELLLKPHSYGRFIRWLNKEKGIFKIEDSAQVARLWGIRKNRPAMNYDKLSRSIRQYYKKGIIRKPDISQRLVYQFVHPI
How it was run: as §1

[15] = target: T10, ETV7 (Homo sapiens, UniProt Q9Y603 1-341); conditions: protein: recombinant; tags: N-terminal GST; dsDNA, one strand shown
T10 sequence: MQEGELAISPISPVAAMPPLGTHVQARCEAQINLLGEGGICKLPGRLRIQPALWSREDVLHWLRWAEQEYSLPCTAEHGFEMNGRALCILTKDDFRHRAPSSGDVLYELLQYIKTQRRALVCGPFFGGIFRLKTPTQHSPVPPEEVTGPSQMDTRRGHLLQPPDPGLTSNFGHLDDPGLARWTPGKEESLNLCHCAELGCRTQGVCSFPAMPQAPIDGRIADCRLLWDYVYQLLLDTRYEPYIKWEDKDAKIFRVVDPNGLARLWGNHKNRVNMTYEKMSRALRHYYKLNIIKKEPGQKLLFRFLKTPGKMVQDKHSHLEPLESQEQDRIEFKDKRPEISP
How it was run: as §1

[16] = target: T11, ELF5 (Homo sapiens, UniProt Q9UKW6-2 1-255); conditions: protein: recombinant; tags: N-terminal GST; dsDNA, one strand shown
T11 sequence: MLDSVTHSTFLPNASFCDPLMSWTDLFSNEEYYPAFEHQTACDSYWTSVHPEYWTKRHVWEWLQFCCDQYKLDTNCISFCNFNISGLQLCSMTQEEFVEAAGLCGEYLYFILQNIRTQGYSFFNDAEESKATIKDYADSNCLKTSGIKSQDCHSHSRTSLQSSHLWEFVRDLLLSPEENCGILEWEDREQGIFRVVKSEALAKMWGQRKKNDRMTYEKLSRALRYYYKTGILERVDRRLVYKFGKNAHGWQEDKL
How it was run: as §1

[17] = target: T12, ETV3 (Homo sapiens, UniProt P41162-2 1-143); conditions: protein: recombinant; tags: N-terminal GST; dsDNA, one strand shown
T12 sequence: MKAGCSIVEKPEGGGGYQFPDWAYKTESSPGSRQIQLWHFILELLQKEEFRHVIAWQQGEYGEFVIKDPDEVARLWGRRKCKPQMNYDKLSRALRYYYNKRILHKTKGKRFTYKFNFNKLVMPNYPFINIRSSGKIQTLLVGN
How it was run: as §1

[18] = target: ETV6 (Homo sapiens, UniProt P41212 1-452); conditions: protein: recombinant; tags: N-terminal GST; dsDNA, one strand shown
Chain of ETV6 (P41212 whole entry): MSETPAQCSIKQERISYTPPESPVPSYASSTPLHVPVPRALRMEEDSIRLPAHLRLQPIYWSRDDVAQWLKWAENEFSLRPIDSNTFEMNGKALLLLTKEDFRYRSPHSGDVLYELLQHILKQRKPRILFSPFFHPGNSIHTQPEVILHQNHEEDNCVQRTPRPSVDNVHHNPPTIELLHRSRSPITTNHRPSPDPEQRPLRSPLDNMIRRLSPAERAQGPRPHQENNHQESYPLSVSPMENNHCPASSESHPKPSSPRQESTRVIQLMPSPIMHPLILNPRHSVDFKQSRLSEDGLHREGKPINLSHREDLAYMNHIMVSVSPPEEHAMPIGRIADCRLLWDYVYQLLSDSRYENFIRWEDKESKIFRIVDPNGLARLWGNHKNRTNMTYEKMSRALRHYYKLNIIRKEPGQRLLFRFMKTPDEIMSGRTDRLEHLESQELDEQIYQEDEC
How it was run: as §1

In the case of TGTGCT, the binding signal [1] is reported as 1.25 fold enrichment (6-mer frequency, TF over GST control), the binding signal [2] is reported as 1.18 fold enrichment (6-mer frequency, TF over GST control) and the binding signal [3] is reported as 1.15 fold enrichment (6-mer frequency, TF over GST control). The binding signal [4] was 1.35 fold enrichment (6-mer frequency, TF over GST control), the binding signal [5] was 1.17 fold enrichment (6-mer frequency, TF over GST control) and the binding signal [6] was 1.17 fold enrichment (6-mer frequency, TF over GST control). The binding signal [7] was 1.21 fold enrichment (6-mer frequency, TF over GST control), the binding signal [8] was 1.27 fold enrichment (6-mer frequency, TF over GST control) and the binding signal [9] was 1.1 fold enrichment (6-mer frequency, TF over GST control). The binding signal [10] was 1.18 fold enrichment (6-mer frequency, TF over GST control), the binding signal [11] was 1.19 fold enrichment (6-mer frequency, TF over GST control) and the binding signal [12] was 1.12 fold enrichment (6-mer frequency, TF over GST control). For the same sequence, the binding signal [13] was 1.12 fold enrichment (6-mer frequency, TF over GST control), the binding signal [14] was 1.31 fold enrichment (6-mer frequency, TF over GST control) and the binding signal [15] was 1.18 fold enrichment (6-mer frequency, TF over GST control). The binding signal [16] was 1.15 fold enrichment (6-mer frequency, TF over GST control), the binding signal [17] was 1.18 fold enrichment (6-mer frequency, TF over GST control) and the binding signal [18] was 1.22 fold enrichment (6-mer frequency, TF over GST control).
